Screens deposited in PubChem BioAssay by National Center for Advancing Translational Sciences (NCATS).
ATXN viability: viability counter-screen for ATXN expression inhibitors. Potency, µM (titrated, usually from 56.7 µM), most hits filed as cytotoxic. hit rate 0.49% among 400,000. S2 cells (HEK-293 line with an ATXN2-luciferase reporter) viability, CellTiter-Fluor protease fluorescence, 24 h; note: nearly all actives have a fitted effect of over 40% in size
TGFb inhibitor: blocks TGF-b signaling. AID 588855. Potency, µM (series often up to 46.1 µM), for inactives: at the top dose activity, negative = inhibition, usual class: inhibitors. HepG2 CAGA-GFP TGF-b/SMAD3 reporter, GFP fluorescence, 18 h; TGF-beta stimulated, 500 pg/mL final. hit rate 1.2% among 410,000; note: % is set by controls: 0 for no effect and ±100 for the full control effect; nearly all actives have a fitted effect of over 65% in size
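TGF-beta reporter screen: HEPG2 CAGA-GFP, 1% FBS, 500 pg/mL TGF-beta final, 18 h; per-cell GFP summed per well; curves fitted and categorized by class.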
Gal4-VP16 FLuc: Gal4-VP16 reporter inhibition counter-screen | Drosophila S2 Gal4-VP16 UAS-luciferase, luminescence, 20 h | Potency, µM (series often up to 53.6 µM), for the others: top-dose activity, negative = inhibition, most hits filed as inhibitors | hit rate 3.5% among 310,000 | AID 2546;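 note: Gal4-VP16 expression switched on by copper sulfate through the metallothionein promoter; % is set by controls: 0 for no effect and ±100 for the full control effect; nearly all actives have a fitted effect of over 50% in size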
ATXN2 expr inh: ATXN2 expression inhibition; HEK-293 ATXN2-luciferase reporter, luminescence, 24 h; Potency, µM (doses to about 57 µM), for the others: at the highest dose activity change, negative = inhibition, usual class: inhibitors; hit rate 0.72% among 360,000; AID 1745845; note: % is set by controls: 0 for no effect and ±100 for the full control effect; nearly all actives have a fitted effect of over 55% in size
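qHTS (up to 57 uM final) was run with 24 h compound exposure of reporter cells at 37 °C. Each well was multiplexed: SteadyGlo luminescence measured ATXN2-luciferase expression after a fluorogenic Gly-Phe-AFC viability readout (25 uM final).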
RORg inh: inhibitors of mouse ROR gamma transcriptional activity; P51450; Drosophila S2 Gal4-RORgamma UAS-luciferase reporter, 20 h; hit rate 5.4% among 310,000; Potency, µM (titrated, usually from 53.6 µM), for inactives: at the top dose activity change, negative = inhibition, actives largely listed as inhibitors; AID 2551; note: % is set by controls: 0 for no effect and ±100 for the full control effect; nearly all actives have a fitted effect of over 60% in size
Target sequence (P51450 whole entry, looked up, the tested form may be a part): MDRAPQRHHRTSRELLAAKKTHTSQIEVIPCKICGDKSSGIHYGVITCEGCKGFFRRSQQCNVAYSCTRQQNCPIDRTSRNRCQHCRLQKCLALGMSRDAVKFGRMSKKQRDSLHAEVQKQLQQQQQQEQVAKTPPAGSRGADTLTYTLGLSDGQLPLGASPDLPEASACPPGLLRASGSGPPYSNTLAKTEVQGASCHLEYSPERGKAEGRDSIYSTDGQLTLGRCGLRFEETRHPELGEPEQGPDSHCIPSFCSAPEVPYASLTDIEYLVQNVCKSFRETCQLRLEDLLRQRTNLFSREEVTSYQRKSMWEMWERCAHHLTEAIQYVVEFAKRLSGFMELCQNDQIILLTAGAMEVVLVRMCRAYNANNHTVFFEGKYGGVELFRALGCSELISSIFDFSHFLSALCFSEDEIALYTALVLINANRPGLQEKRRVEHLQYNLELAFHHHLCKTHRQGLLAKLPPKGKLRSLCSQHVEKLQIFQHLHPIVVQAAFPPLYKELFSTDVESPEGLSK
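Using a luciferase readout, inhibitors were identified by reduced reporter activity in Drosophila cells coexpressing a copper-inducible Gal4–ROR gamma fusion and UAS-driven Photinus luciferase, incubated 20 hr after 700 uM copper sulfate.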
HepG2 viability: HepG2 cytotoxicity, counter-screen for TGF-b inhibitors. HepG2 CAGA-GFP viability, ATP luminescence, 18 h. Potency, µM (titrated, usually from 46.1 µM), for inactives: at the top dose activity change, negative = cytotoxicity, actives largely listed as cytotoxic. hit rate 0.76% among 410,000. AID 588856
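CellTiter-Glo luminescence gave cytotoxicity after 18 hours at 37 degrees C. The cells were HepG2 CAGA-GFP in 1% FBS DMEM, stimulated with 500 pg/mL TGF-beta after compound addition. %Activity was normalised to no-cell wells (complete cell-killing) and DMSO (no toxicity), and curves were fitted and classified.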
* = called active by the depositor; i = inactive; ? = inconclusive; nt = no result given. The list is not random: actives were taken first. Their share in the collection is about 6.3%. Calls come from the whole dose curve; as a rule, active = well fitted curve in the direction sought with a large enough effect; inconclusive = small, poorly fitted or top-dose-only effect, or another doubt; inactive = no such curve, though single readings can be large; an effect the other way counts as inactive or inconclusive. Potency is the fitted concentration of half-maximal effect.

SMILES	ATXN viability	TGFb inhibitor	Gal4-VP16 FLuc	ATXN2 expr inh	RORg inh	HepG2 viability
Cc1ccc(Nc2nc(N)nc(CC#N)n2)cc1	i	12.6µM*	-2.6%	35.9%	17.2%	-43.5%
COc1ccc2nc(N=NC3=C(O)CC(C)(C)CC3=O)sc2c1	nt	2.7%	?	?	11.2µM*	-11.7%
Cc1ccc(S(=O)(=O)NCC2CCCO2)cc1 (stereo not drawn)	i	0.0%	4.9%	-12.7%	-14.9%	-3.5%
S=c1[nH]ccn1-c1ccccc1Cl	i	19.6%	-14.4%	-11.7%	?	-10.3%
C/C(C/C(C)=C1/SC(=S)NC1=O)=C1\SC(=S)NC1=O	i	14.1%	6.3%	5.0%	-13.7%	20.2%
COc1cc(-c2cnc3c(NC=O)cc(-c4cccc(NC(C)=O)c4)cn23)cc(OC)c1OC	i	?	nt	-12.9%	nt	8.6%
CN(C)c1cccc(C(=O)NCC2Cc3cccc(-c4cncnc4)c3O2)c1 (stereo not drawn)	i	nt	nt	nt	nt	nt
Cc1oc(-c2ccccc2NC(=O)c2ccsc2)nc1CN(C)Cc1ccc2c(c1)CCCN2C	i	nt	nt	nt	nt	nt
COC(=O)c1ccc2c(=O)n(-c3ccccc3F)c(=S)[nH]c2c1	i	-10.5%	5.62µM*	-35.4%	3.16µM*	-1.4%
O=C(NC(=O)c1ccccc1)Nc1ccccn1	nt	nt	1.58µM*	nt	0.501µM*	nt
O=S(=O)(NCc1ccncc1)c1ccc(Br)s1	i	?	1.78µM*	-22.7%	-39.3%	-27.9%
CC(=O)c1ccc(NC(=S)NCCc2ccccn2)cc1	i	8.2%	-23.3%	21.1%	?	6.7%
NNC(=S)NC1CCS(=O)(=O)C1 (stereo not drawn)	i	12.0%	4.47µM*	-10.9%	2.82µM*	-29.7%
COC(=O)c1cn[nH]c1NC(=S)Nc1ccccc1C	i	7.2%	?	69.6%	5.62µM*	7.8%
OCCCNC(=S)NC1CCCC1	i	10.1%	-3.1%	3.4%	-5.7%	7.1%
Cc1nc(C(=O)NNC(=O)c2ccc(C(F)(F)F)cc2)cs1	?	-12.0%	?	-28.9%	5.01µM*	-36.4%
CCOc1ccc2nc(SC3CC(=O)N(c4ccc(OC)cc4OC)C3=O)sc2c1 (stereo not drawn)	i	1.4%	?	27.7%	7.08µM*	10.5%
c1ccc(C(c2ccccc2)N2CCN(c3nc4ccccc4n4cnnc34)CC2)cc1	i	?	12.6µM*	4.2%	-90.5%	3.3%
COc1cc(/C(C)=N\NC(N)=S)cc(OC)c1OC	i	-1.9%	?	-3.7%	5.62µM*	-1.7%
Cc1ccc(NC(=O)Cn2c(=O)oc3cc(S(=O)(=O)N4CCC(C)CC4)ccc32)cc1C	?	?	20µM*	?	2.9%	-92.1%
CN(C(=O)c1ccc(NC(=O)Cc2cccc(NC(=O)C3CCCN(C(=O)C4CC4)C3)c2)cc1)C1CC1 (stereo not drawn)	i	32.3%	nt	0.1%	nt	-0.3%
COc1cccc(CNc2cnc3ccccc3c2)c1O	i	-13.3%	10µM*	17.3%	?	-0.2%
NC(Cc1cnc[nH]1)C(=O)Nc1ccc2ccccc2c1 (stereo not drawn)	nt	nt	-14.3%	nt	2.1%	nt
Cc1cc(C)cc(NC(=O)C2CCCN2S(=O)(=O)c2cccc3nsnc23)c1 (stereo not drawn)	?	8.9%	nt	-11.7%	nt	6.3%
C=CCn1c(-c2csc(-c3ccc(OC)c(OC)c3)n2)n[nH]c1=S	i	2.3%	?	12.9%	2µM*	6.0%
COc1ccc(OCCn2c(NC(=O)c3ccc(OC)cc3)nc3ccccc32)cc1	i	-9.8%	nt	5.3%	nt	-8.3%
CNC(=O)c1c(I)c(NC(=O)CCCCC(=O)Nc2c(I)c(C(=O)O)c(I)c(C(=O)NC)c2I)c(I)c(C(=O)O)c1I	i	nt	nt	-4.5%	nt	nt
